# Test results from PubChem BioAssay (NCI).
# Several values for one entry are separate records, joined by “and”; a condition that tells them apart may be missing. Identical values can stand only once. This is part of a sample that, as a whole, favours compounds with a hit. Of some 79,000 tested, about 15% had one in any assay. Some compounds were tested as several samples or in several runs, with calls that do not always agree. Activity calls are given as the source filed them. Rule as the data show it: active = growth inhibition above about 70%; inactive = the rest. Where a SMILES comes first, the peptide text is derived from it. [ ]: non-standard residue; d: D form. ξ: configuration not given here. ξV = CC(C)C(N)C(=O)O
# Key:
# [1] = NCI Yeast Anticancer Drug Screen. Data for the rad50 strain (AID 155);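 also: 0% = growth of vehicle-only cultures of the same strain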; details: S. cerevisiae rad50 strain growth inhibition, stronger effect = higher value
# How it was run: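 Relative growth inhibition (compound vs vehicle) was measured in yeast with a defined repair-gene alteration.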
# [2] = NCI Yeast Anticancer Drug Screen. Data for the mec2-1 strain (AID 157); details: S. cerevisiae mec2-1 strain, stronger effect = higher value
# How it was run: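 Strain: mec2-1 (DNA repair/cell cycle alteration). Compound exposure, then growth measured; inhibition expressed relative to vehicle.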
# [3] = NCI Yeast Anticancer Drug Screen. Data for the sgs1 mgt1 strain (AID 161);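 also: 0% = growth of cultures given vehicle only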; details: S. cerevisiae sgs1 mgt1 strain, stronger effect = higher value
# How it was run: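 Read-out: growth inhibition vs vehicle controls. Cells: mutant yeast strain deficient in DNA damage repair.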
# [4] = NCI Yeast Anticancer Drug Screen. Data for the cln2 rad14 strain (AID 165);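 also: 0% = growth equal to vehicle treated cultures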; details: S. cerevisiae cln2 rad14 strain, stronger effect = higher value
# How it was run: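 Compounds are applied to the cln2 rad14 yeast strain, and growth is then compared with that of vehicle-treated cultures to give inhibition.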
# [5] = NCI Yeast Anticancer Drug Screen. Data for the bub3 strain (AID 167); details: S. cerevisiae bub3 mutant strain, stronger effect = higher value
# How it was run: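 Screening used yeast with an engineered genetic alteration affecting cell cycle control. Compound-exposed cultures were compared with vehicle cultures, and reduced growth was taken as inhibition.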
# [6] = NCI Yeast Anticancer Drug Screen. Data for the mlh1 rad18 strain (AID 175); details: S. cerevisiae mlh1 rad18 strain growth inhibition, stronger effect = higher value
# How it was run: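 Read-out is yeast growth inhibition, calculated against vehicle-only controls. The compound was applied to a strain engineered with DNA damage repair alterations.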
# [7] = at 5.0 µM (retest, dose inferred, filed as 0.5)
# [8] = at 50.0 µM (retest, dose inferred, filed as 5.0)
SMILES,"growth inhibition [1, 7]","growth inhibition [1, 8]",growth inhibition ([1]; at 50.0 µM),"growth inhibition [2, 7]","growth inhibition [2, 8]",growth inhibition ([2]; at 50.0 µM),"growth inhibition [3, 7]","growth inhibition [3, 8]",growth inhibition ([3]; at 50.0 µM),"growth inhibition [4, 7]","growth inhibition [4, 8]",growth inhibition ([4]; at 50.0 µM),"growth inhibition [5, 7]","growth inhibition [5, 8]",growth inhibition ([5]; at 50.0 µM),"growth inhibition [6, 7]","growth inhibition [6, 8]",growth inhibition ([6]; at 50.0 µM)
O=C1N(c2ccccc2)C(=O)N1c1ccccc1,-8% (inactive),-6% (inactive),1.05% (inactive) and 0.3% (inactive),-19% (inactive),-1% (inactive),25.6% (inactive) and -2.2% (inactive),-11% (inactive),3% (inactive),43.2% (inactive) and -12.2% (inactive),20% (inactive),17% (inactive),0.1% (inactive) and -20.9% (inactive),14% (inactive),17% (inactive),22.1% (inactive) and -12.4% (inactive),-16% (inactive),-11% (inactive),28.6% (inactive) and 2.3% (inactive)
CC(C)C(NC(=O)CN)C(=O)O (stereo not drawn) (H-Gly-[ξV]-OH),-165% (inactive),-152% (inactive),-7.85% (inactive) and -10.2% (inactive) and -15.5% (inactive),-46% (inactive),-52% (inactive),3.95% (inactive) and -7.6% (inactive) and -21.6% (inactive),-62% (inactive),-64% (inactive),-0.15% (inactive) and -21.6% (inactive) and -5.05% (inactive),-59% (inactive),-60% (inactive),35.5% (inactive) and 5.7% (inactive) and -2.4% (inactive),-75% (inactive),-79% (inactive),-31.8% (inactive) and -8.25% (inactive) and -5.15% (inactive),-146% (inactive),-116% (inactive),16.8% (inactive) and -21.9% (inactive) and -0.65% (inactive)
N#Cc1c(-c2ccccc2)cc(-c2ccccc2)n(C2OC(CO)C(O)C(O)C2O)c1=S (stereo not drawn),-4% (inactive) and 0% (inactive),4% (inactive) and -12% (inactive),93% (active) and 32.5% (inactive),-7% (inactive) and -4% (inactive),-19% (inactive) and -15% (inactive),40.9% (inactive) and -23.4% (inactive),-14% (inactive) and 4% (inactive),10% (inactive) and 8% (inactive),4% (inactive) and -26.1% (inactive),10% (inactive) and -1% (inactive),22% (inactive) and 18% (inactive),-35% (inactive) and -38.9% (inactive),-1% (inactive) and 10% (inactive),11% (inactive) and 4% (inactive),53.6% (inactive) and -49.4% (inactive),9% (inactive) and 1% (inactive),8% (inactive) and -7% (inactive),60.5% (inactive) and 1% (inactive)
COC(=O)C1OC(OC(C)=O)C(OC(C)=O)C(OC(C)=O)C1OC(C)=O (stereo not drawn),-4% (inactive),5% (inactive),7.25% (inactive) and 3.25% (inactive),-6% (inactive),8% (inactive),14.4% (inactive) and 8.2% (inactive),-5% (inactive),9% (inactive),7.05% (inactive) and 10.9% (inactive),1% (inactive),-2% (inactive),-12.2% (inactive) and 60.5% (inactive),-4% (inactive),11% (inactive),-7.15% (inactive) and 24.6% (inactive),-7% (inactive),14% (inactive),16% (inactive) and 9.3% (inactive)
CCSSC(=Nc1ccccc1)OCC(C)C,17% (inactive),91% (active),62% (inactive),18% (inactive),70% (active),80.4% (active),47% (inactive),97% (active),71.8% (active),50% (inactive),92% (active),30.8% (inactive),52% (inactive),97% (active),84.4% (active),23% (inactive),82% (active),80% (active)
COC(=O)C1c2cc3c(cc2C(OC2OC(C)C(OC)C(C)(OC)C2OC)CC1(C)O)C(=O)c1c(O)cc2c(c1C3=O)OC1OC2(C)C(O)C([N+](C)(C)[O-])C1O (stereo not drawn),7% (inactive),65% (inactive),70.4% (active),3% (inactive),8% (inactive),61.4% (inactive),-2% (inactive),27% (inactive),65.8% (inactive),24% (inactive),39% (inactive),47.6% (inactive),-10% (inactive),31% (inactive),74.8% (active),-8% (inactive),57% (inactive),54.5% (inactive)
CC(C)CCCC(C)C1CCC2C3CC=C4CC([n+]5cccc6ccccc65)CCC4(C)C3CCC12C (stereo not drawn),78% (active),90% (active),93.3% (active),11% (inactive),92% (active),95.4% (active),60% (inactive),50% (inactive),94.8% (active),39% (inactive),91% (active),68% (inactive),74% (active),89% (active),92.2% (active),74% (active),89% (active),95.2% (active)
OC(c1ccccc1)(c1ccccc1)c1ccccc1 (tested in a mixture with another compound),-5% (inactive),94% (active),10.7% (inactive) and 96.7% (active),-7% (inactive),91% (active),2.55% (inactive) and 96.5% (active),-3% (inactive),90% (active),-1.85% (inactive) and 92.7% (active),-12% (inactive),94% (active),-4.75% (inactive) and 95.2% (active),-7% (inactive),96% (active),1.15% (inactive) and 95.4% (active),-6% (inactive),93% (active),9.15% (inactive) and 94% (active)
Clc1ccc(CNNCc2ccc(Cl)cc2)cc1,-12% (inactive),85% (active),7.2% (inactive) and 78.7% (active),0% (inactive),96% (active),-3.05% (inactive) and -2.3% (inactive),-2% (inactive),98% (active),-3% (inactive) and 58.5% (inactive),-1% (inactive),72% (active),-10.4% (inactive) and 16.6% (inactive),46% (inactive),96% (active),-9.95% (inactive) and 72.6% (active),-2% (inactive),94% (active),11.7% (inactive) and 67.8% (inactive)
O=Nc1ccc(C=C2C(=O)C=CC2=O)cc1,94% (active),98% (active),99.5% (active),99% (active),99% (active),99.7% (active),94% (active),99% (active),99.4% (active),72% (active),98% (active),99% (active),84% (active),99% (active),99.4% (active),97% (active),98% (active),99.5% (active)
Nc1c2ccccc2nc2ccccc12,51% (inactive) and 41% (inactive),92% (active) and 90% (active),94.5% (active) and 92.5% (active),18% (inactive) and 19% (inactive),66% (inactive) and 70% (active),60.8% (inactive) and 60.3% (inactive),20% (inactive) and 18% (inactive),73% (active) and 68% (inactive),75.8% (active) and 74% (active),25% (inactive),51% (inactive) and 65% (inactive),54.5% (inactive) and 79% (active),5% (inactive) and -1% (inactive),79% (active) and 73% (active),63.6% (inactive) and 75.5% (active),21% (inactive) and 25% (inactive),86% (active),90.6% (active) and 88.5% (active)
c1ccc(-c2nc3ccccc3[nH]2)cc1,1% (inactive),28% (inactive),6.4% (inactive) and 34.6% (inactive),-3% (inactive),19% (inactive),-5.55% (inactive) and 5.3% (inactive),-11% (inactive),29% (inactive),-8.85% (inactive) and 1% (inactive),4% (inactive),39% (inactive),-50.4% (inactive) and -4.4% (inactive),0% (inactive),24% (inactive),-13.2% (inactive) and -5.15% (inactive),0% (inactive),74% (active),-0.55% (inactive) and 43% (inactive)
CC(=O)Nc1ccc(S(=O)(=O)N/N=C/c2ccc(C)cc2)cc1,7% (inactive),8% (inactive),-3.15% (inactive),8% (inactive),1% (inactive),-17.6% (inactive),15% (inactive),6% (inactive),7.45% (inactive),8% (inactive),1% (inactive),64.5% (inactive),26% (inactive),-1% (inactive),-38.6% (inactive),28% (inactive),7% (inactive),-12.4% (inactive)
O=S(c1cc(Cl)cc(Cl)c1O)c1cc(Cl)cc(Cl)c1O,66% (inactive),99% (active),99.2% (active),39% (inactive),100% (active),99.5% (active),39% (inactive),100% (active),98% (active),40% (inactive),99% (active),99.5% (active),56% (inactive),100% (active),99.5% (active),44% (inactive),99% (active),99.5% (active)
O=C1c2cccc(O)c2C(=O)c2cccc(O)c21,6% (inactive),17% (inactive),20.7% (inactive) and 33.4% (inactive),9% (inactive),17% (inactive),12.1% (inactive) and 22.7% (inactive),0% (inactive),7% (inactive),18.1% (inactive) and 82.8% (active),4% (inactive),24% (inactive),12.4% (inactive) and -23.5% (inactive),4% (inactive),1% (inactive),6% (inactive) and 30.1% (inactive),7% (inactive),39% (inactive),6.5% (inactive) and 76.8% (active)
O=C1/C(=C\c2ccc([N+](=O)[O-])cc2)Sc2scc(-c3ccc(O)c(O)c3)[n+]21,6% (inactive),93% (active),83.2% (active),-10% (inactive),95% (active),93.8% (active),14% (inactive),96% (active),94.9% (active),-4% (inactive),93% (active),71.1% (active),-19% (inactive),98% (active),92.5% (active),23% (inactive),97% (active),90.8% (active)
